IL1B secr inh: blocks inflammasome-driven IL-1 beta release; THP-1 LPS/ATP IL-1B secretion, AlphaLISA, 16 h; stronger effect = lower value; activity change, % at 57.5 µM; 4.7% of 360,000 active; AID 743279; in the data active = activity change below about -50%; inconclusive = mostly about -30% to -49%
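THP-1 cells pretreated 1 hr with compounds (up to 57.5 uM final), then stimulated with LPS (250 ng/mL final) plus ATP (1.25 mM final); secreted IL-1B measured by AlphaLISA after 16 hr, decreased signal indicating inhibition.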
TDP1 cell CPT: growth inhibition of DT40 Tdp1-/-;hTDP1 cells with camptothecin (screen for TDP1 inhibitors); 12% of 420,000 active; chicken DT40 Tdp1-/-;hTDP1 cells + 20 nM CPT, ATP luminescence, 48 h; AID 686979; Potency, µM (top dose mostly 46.2 µM), for inactives: top-dose activity change, negative = growth inhibition, most hits filed as inhibitors; also: potency is read from the fitted curve at half-maximal effect; nearly all actives have a fitted effect of over 55% in size
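Chicken DT40 Tdp1-/- cells stably complemented with human TDP1 were seeded at 400 cells/well in medium containing 20 nM camptothecin, exposed to pin-transferred compounds, and grown at 37 °C for at least 48 hr. Viability was read as ATP luminescence.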
HT1080 IDH1KD tx: toxicity to HT-1080 IDH1 knockdown cells (counter line). HT-1080 IDH1 knockdown viability, ATP luminescence, 48 h. Potency, µM (top dose mostly 46.1 µM), without a hit: at the top dose activity, negative = toxicity, actives largely listed as cytotoxic. 2% of 360,000 active;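 also: potency is read from the fitted curve at half-maximal effect; 0% = DMSO wells and -100% = cell-free medium wells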
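Viability of IDH1-knockdown HT-1080 fibrosarcoma cells was assessed by CellTiter-Glo after 48 h at 37 °C with titrated compound; concentration-effect curves were classified by fit quality and response size.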
ELG1 repair inh: ELG1-dependent DNA repair inhibition. HEK293T ELG1-luciferase reporter, luminescence, 16 h; DNA damage induced by 5-fluorouridine. Potency, µM (top dose mostly 46.1 µM), inactives show top-dose activity change, negative = inhibition, usual class: inhibitors. 2.3% of 330,000 active; also: potency is read from the fitted curve at half-maximal effect; nearly all actives have a fitted effect of over 55% in size
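HEK293T cells expressing luciferase-tagged ELG1 (2,000/well) received 5-Fluorouridine plus compound or DMSO for 16 hr at 37 °C. Luciferase was read by ONE-Glo luminescence after 30 min at room temperature.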
HT1080-NT tox: kills 2HG-producing HT-1080-NT fibrosarcoma cells. HT-1080-NT fibrosarcoma viability, CellTiter-Glo ATP luminescence, 48 h. Potency, µM (series often up to 46.1 µM), for inactives: top-dose activity, negative = less viability, most hits filed as cytotoxic. 1.6% of 360,000 active. AID 686970;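 also: NT is the 2HG producing partner of a matched IDH1 knockdown line; potency is read from the fitted curve at half-maximal effect; 0% = DMSO-treated cells and -100% = media-only wells without cells; nearly all actives have a fitted effect of over 55% in size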
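Toxicity toward the 2HG-producing NT line was scored as %Activity, normalised to DMSO and no-cell wells, from CellTiter-Glo luminescence after 48 hours' treatment.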
DT40 TDP1 no CPT: qHTS for Inhibitors of human tyrosyl-DNA phosphodiesterase 1 (TDP1): qHTS in cells in absence of CPT; DT40 Tdp1-/- hTDP1 cells, no CPT, ATP luminescence, 48 h; 15% of 420,000 active; Potency, µM (titrated, usually from 46.2 µM), for inactives: top-dose activity change, negative = growth inhibition, most hits filed as inhibitors; also: potency is read from the fitted curve at half-maximal effect; nearly all actives have a fitted effect of over 55% in size
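Compound effects on proliferation are scored in DT40 Tdp1-/-;hTDP1 cells in the absence of CPT. ATP levels (CellTiter-Glo luminescence) are recorded after a ≥48 hr, 37 °C incubation.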
Starred values were filed as active, the others as inactive. An excerpt weighted towards active compounds, which were near 19% of everything screened. Unless noted, calls follow the shape of the dose curve; as a rule, active = well fitted curve in the direction sought with a large enough effect; inconclusive = small, poorly fitted or top-dose-only effect, or another doubt; inactive = no such curve, though single readings can be large; an effect the other way counts as inactive or inconclusive. Unless noted, % is scaled to controls: 0 for no effect and ±100 for the full control effect.

For O=C(/C=C/c1ccco1)NC(=S)Nc1ccc(N2CCOCC2)c(Cl)c1 the results were IL1B secr inh 21.4, TDP1 cell CPT 5.17µM*, HT1080 IDH1KD tx inconclusive, ELG1 repair inh 14.5%, HT1080-NT tox inconclusive and DT40 TDP1 no CPT 4.61µM*.
`Cc1ccc(S(=O)(=O)NCCNc2ccc([N+](=O)[O-])cc2C(F)(F)F)cc1` gave IL1B secr inh -16.1, TDP1 cell CPT inconclusive, HT1080 IDH1KD tx -15.2%, ELG1 repair inh inconclusive, HT1080-NT tox -11.2% and DT40 TDP1 no CPT inconclusive.
CCC(C)c1ccc(S(=O)(=O)N2CCN(C(=O)c3ccc(Cl)c(S(=O)(=O)N4CCOCC4)c3)CC2)cc1 (centres undefined) was read as IL1B secr inh 11.8, TDP1 cell CPT inconclusive, HT1080 IDH1KD tx -27.3%, HT1080-NT tox -10.4% and DT40 TDP1 no CPT 18.4µM*.
Cc1c2cnn(CC(=O)O)c(=O)c2c(C)n1Cc1cccc(Cl)c1 was read as TDP1 cell CPT 13.9% and DT40 TDP1 no CPT -1.3%.
For Oc1ccc(CNc2ccccc2F)c2cccnc12 the results were IL1B secr inh 105.7, TDP1 cell CPT 2.06µM*, HT1080 IDH1KD tx inconclusive, ELG1 repair inh inconclusive, HT1080-NT tox inconclusive and DT40 TDP1 no CPT 2.06µM*.
Screening CC(C)=CCNc1ncnc2c1c(C#N)cn2C1OC(CO)C(O)C1O (centres undefined) returned IL1B secr inh 3.8, TDP1 cell CPT 5.8µM*, HT1080 IDH1KD tx -15.8%, HT1080-NT tox -5.2% and DT40 TDP1 no CPT 4.11µM*.
Screening CC(C)NC(=O)CN1CCN(C(=O)c2ccc3oc(CCCc4ccccc4)nc3c2)CC1 returned IL1B secr inh 0.0, TDP1 cell CPT inconclusive, HT1080 IDH1KD tx -0.1%, ELG1 repair inh inconclusive, HT1080-NT tox 0.8% and DT40 TDP1 no CPT -6.2%.
For Cc1nc2cncnc2n(Cc2ccccc2Cl)c1=O the results were TDP1 cell CPT -16.4% and DT40 TDP1 no CPT -1.5%.
CC(C)(C)CNC(=O)c1cccc2c1C(=O)c1ccc(N3CCCC3)cc1S2(=O)=O was read as IL1B secr inh -10.2, TDP1 cell CPT 20.6µM*, HT1080 IDH1KD tx 1.9%, ELG1 repair inh 16.4µM*, HT1080-NT tox -7.2% and DT40 TDP1 no CPT 16.4µM*.
O=C(Nc1ccc(OC(F)(F)F)cc1)NC1COc2ccccc2C1 (centres undefined) was read as TDP1 cell CPT -22.6% and DT40 TDP1 no CPT -23.2%.
COC(=O)[C@H](C)NC(=O)Nc1ccc(Oc2ccccc2)cc1 was read as IL1B secr inh 9.7, TDP1 cell CPT inconclusive, HT1080 IDH1KD tx -24.5%, ELG1 repair inh 6.4%, HT1080-NT tox 0.0% and DT40 TDP1 no CPT 6.31µM*.
CCOc1ccc(CN2C(=O)C(=O)c3cccc(C)c32)cc1OC was read as TDP1 cell CPT inconclusive and DT40 TDP1 no CPT 1.64µM*.
`NC(=O)c1ccc(NC(=O)COc2cccc3ccccc23)cc1` gave IL1B secr inh 0.3, TDP1 cell CPT -15.8%, HT1080 IDH1KD tx 3.0%, ELG1 repair inh -9.5%, HT1080-NT tox -10.5% and DT40 TDP1 no CPT -26.1%.
O=C(O)c1cnn2c1NC(c1ccc(F)cc1)CC2C(F)(F)F (centres undefined) was read as IL1B secr inh 17.1, TDP1 cell CPT -19.5%, HT1080 IDH1KD tx -1.2%, ELG1 repair inh 0.5%, HT1080-NT tox -1.9% and DT40 TDP1 no CPT -4.7%.
Screening O=C(Nc1nncs1)c1cc(S(=O)(=O)N2CCCCC2)ccc1Cl returned IL1B secr inh 7.5, TDP1 cell CPT -0.2%, HT1080 IDH1KD tx 6.9%, ELG1 repair inh -1.7%, HT1080-NT tox -1.3% and DT40 TDP1 no CPT -21.7%.
Screening Cn1c2ccccc2c2cnn(CC(=O)Nc3ccccc3F)c(=O)c21 returned TDP1 cell CPT -9.1% and DT40 TDP1 no CPT inconclusive.
For CN1CCN(CC(=O)N2N=C(c3cccs3)CC2c2ccco2)CC1 (centres undefined) the results were IL1B secr inh 12.7, TDP1 cell CPT -7.8%, HT1080 IDH1KD tx -14.7%, ELG1 repair inh -10.9%, HT1080-NT tox 0.0% and DT40 TDP1 no CPT -7.4%.
O=C(Cn1cc(C(F)(F)F)ccc1=O)N/N=C/c1ccc(F)cc1 was read as IL1B secr inh -5.6, TDP1 cell CPT 22.6%, HT1080 IDH1KD tx -3.8%, ELG1 repair inh -7.4%, HT1080-NT tox -13.3% and DT40 TDP1 no CPT -27.2%.
Screening O=C(NCc1ccccc1Cl)C(=O)NCC(c1cccs1)S(=O)(=O)c1ccccc1 (centres undefined) returned TDP1 cell CPT 14.6µM* and DT40 TDP1 no CPT 18.4µM*.
CC(C)n1cc(CN2CCC(C(=O)Nc3ccc(Oc4ccccc4F)cc3)CC2)cn1 was read as IL1B secr inh -3.9, TDP1 cell CPT inconclusive, HT1080 IDH1KD tx 20.6µM*, ELG1 repair inh -0.7%, HT1080-NT tox inconclusive and DT40 TDP1 no CPT inconclusive.
For CC(C)(C)OC(=O)C[C@@H]1C/C=C\C[C@H](CC(=O)N[C@@H](CO)Cc2ccccc2)C(=O)N[C@H](C(C)(C)C)COC1=O the results were IL1B secr inh -8.3, TDP1 cell CPT 20.6µM*, HT1080 IDH1KD tx 16.8%, ELG1 repair inh -7.4%, HT1080-NT tox 8.9% and DT40 TDP1 no CPT 18.4µM*.
For Cc1ccccc1CSc1ccc(S(=O)(=O)N2CCCC2)cn1 the results were IL1B secr inh -12.3, TDP1 cell CPT -22.4%, HT1080 IDH1KD tx 1.4%, ELG1 repair inh inconclusive, HT1080-NT tox 9.0% and DT40 TDP1 no CPT inconclusive.
